Screening data from PubChem BioAssay.
Only a selection was taken, and hits are over-represented in it overall.
FAK inh: FAK kinase inhibitors, primary screen, biochemical. Focal adhesion kinase 1 (Homo sapiens), Q05397. biochemical FAK kinase activity assay. inhibition, %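 (tested at 7 µM)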. hit rate 0.84% among 97,000. AID 727, 2007;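 note: 0% = DMSO and 100% = reference compound high control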
D1 mod: D1 CRE-luciferase signal change, two-sided – cell-based, HEK293 D1, dopamine EC30, D1 allosteric modulator project, primary screen; D(1A) dopamine receptor (Homo sapiens), P21728; dopamine EC30 potentiation; actives deviate in either direction; B-score at 10 µM; hit rate 5.9% among 58,000; AID 641, 2007;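 active = luminescence count or its row- and column-corrected plate score outside the 99.7% band of the plate's sample wells, on either side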
CD11b adhes enh: enhancers of CD11b/CD18 adhesion to fibrinogen, primary screen, K562 cells, luminescence; activation, % at 10 µM; AID 1499, 2009; ATPlite luminescence; Integrin beta-2 (Homo sapiens) + Integrin alpha-M (Homo sapiens), P05107+P11215; hit rate 0.07% among 93,000;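 active = 10 µM primary screen giving 50% or more activity, confirmed by 40% or more on retest at that dose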
DAT uptake mod: changed hDAT dopamine uptake under cocaine IC80, either direction, primary screen, cocaine antagonist project, cell-based, LLC-PK1 hDAT, [14C]-dopamine uptake, MLSMR. Sodium-dependent dopamine transporter (Homo sapiens), Q01959. LLC-PK1 hDAT cells, [14C]-dopamine uptake with cocaine IC80; actives deviate in either direction. B-score at 10 µM. hit rate 1.3% among 110,000;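 active = Z score or B-score, a plate-position-corrected score, falls beyond the plate's 99.7% confidence bounds, in either direction; inactive = both scores lie inside the 99.7% bounds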;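 note: scored against the spread of the other compound wells on the same plate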
Target sequence (Q01959 whole entry, looked up): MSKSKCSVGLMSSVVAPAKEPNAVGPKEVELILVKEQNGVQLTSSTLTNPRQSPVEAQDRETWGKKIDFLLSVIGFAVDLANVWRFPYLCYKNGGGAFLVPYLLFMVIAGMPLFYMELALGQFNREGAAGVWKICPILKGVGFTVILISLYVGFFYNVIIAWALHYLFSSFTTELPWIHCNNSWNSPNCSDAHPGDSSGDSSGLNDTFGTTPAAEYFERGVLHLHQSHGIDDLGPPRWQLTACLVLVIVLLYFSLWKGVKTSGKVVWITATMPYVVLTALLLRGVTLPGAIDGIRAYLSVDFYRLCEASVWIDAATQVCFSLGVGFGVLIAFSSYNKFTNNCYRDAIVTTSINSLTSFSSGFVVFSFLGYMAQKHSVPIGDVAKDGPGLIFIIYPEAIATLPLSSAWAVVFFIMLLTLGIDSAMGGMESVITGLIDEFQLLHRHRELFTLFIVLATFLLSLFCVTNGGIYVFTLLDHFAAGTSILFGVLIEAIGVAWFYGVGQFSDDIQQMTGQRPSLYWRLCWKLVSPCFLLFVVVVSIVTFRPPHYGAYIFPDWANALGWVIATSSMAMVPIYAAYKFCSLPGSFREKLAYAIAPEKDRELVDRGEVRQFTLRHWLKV
PTK2B oligo ant: antagonists of Pyk2 self-association, primary screen, Q293 cells, FERM NanoBiT luminescence, HTS. Protein-tyrosine kinase 2-beta (Homo sapiens), Q14289. stronger effect = lower value. z-score (the deposit names both 25 µM and 10 µM). hit rate 0.83% among 99,000. AID 1347419, 2020;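 active = Z-score of -3 or lower, scaled per plate to the spread of control and sample wells; inactive = z-score above -3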;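 note: negative z-score means lost luminescence so less FERM oligomerization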
CD11b adhes inh: inhibitors of CD11b/CD18 adhesion to fibrinogen, primary screen, K562 cells, luminescence. Integrin beta-2 (Homo sapiens) + Integrin alpha-M (Homo sapiens), P05107+P11215. ATPlite luminescence; Mn2+ added to activate the integrin. hit rate 0.54% among 93,000. inhibition, % at 10 µM;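 active = primary inhibition of 50% or more at 10 µM, then 40% or more on retest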
FAK inh confirm: FAK kinase inhibitors, retest, confirmation, biochemical | shares compounds with FAK inh | hit rate 28% among 750 | inhibition, % at 7 µM | FAK kinase biochemical inhibition assay
* = called active by the depositor; / = no result given. Cut-off read from the data, not from the text of the source, unless noted: active = inhibition above about 19%; inactive = the rest.

SMILES | FAK inh | D1 mod | CD11b adhes enh | DAT uptake mod | PTK2B oligo ant | CD11b adhes inh | FAK inh confirm
CSc1nc(SCCO)c2sc3nc(-c4ccco4)c4c(c3c2n1)CC(C)(C)OC4 | 28* | / | 100 | / | -0.96 | 3 | 1
Nc1ncnc2nc(SCc3ccccc3)[nH]c12 | 38* | / | 0 | 0.78 | -0.11 | -9 | 13
CC(=O)Nc1ccc(Oc2cc(C#N)c(C#N)cc2N2CCOCC2)cc1 | -1 | / | 0 | 0.5 | -0.26 | -4 | /
O=C(Cc1cccs1)Nc1ccc(-c2nnn(CC(=O)N3CCOCC3)n2)cc1 | 25* | 0.77 | 0 | -0.79 | / | -8 | 4
O=C(Cn1c(=O)oc2cc(S(=O)(=O)N3CCCC3)ccc21)Nc1cccc(C(F)(F)F)c1 | 26* | -1.5 | -5 | -0.002 | -0.06 | 13 | 9
O=C1CCCN1CCCNc1ncnc2c1[nH]c1ccc(Cl)cc12 | 29* | 0.049 | -4 | -0.31 | -0.8 | 0 | 4
O=C(COC(=O)C1CC2C=CC1C2)NCc1ccco1 (configuration not stated) | 30* | -0.36 | 3 | 0.39 | -0.09 | -4 | 3
O=C(Nc1nnc(CC(=O)N2CCCC2)s1)c1cnccn1 | / | 0.18 | / | / | / | / | /
CC(=O)c1ccc(NC(=O)c2ccc3nc(-c4ccco4)c(-c4ccco4)nc3c2)cc1 | 84* | / | 81 | -0.51 | -0.35 | -10 | 30*
CN1CCc2c(sc3ncn4nc(-c5ccccc5O)nc4c23)C1 | 23* | / | -1 | / | / | -2 | 28*
O=c1[nH]c(NCc2ccccc2)nc2c1CCCC2 | 3 | -1.4 | 0 | 2.3 | 0.6 | -21 | /
CCOc1cc(CNc2ccc(O)cc2)cc(Br)c1OCc1ccccc1F | 22* | / | -6 | -1.1 | -1.3 | 36 | 3
c1cncc(-c2nc3ccccc3[nH]2)c1 | 28* | / | / | 0.68 | 0.38 | / | 3
C=CCN1C(=O)C(Cc2ccccc2)SC1=Nc1ccc(C(=O)O)cc1 (configuration not stated) | / | / | -4 | / | / | 4 | /
C/C(=N\NC(=O)c1[nH]c2c([N+](=O)[O-])cc(C)cc2c1-c1ccccc1)c1cccnc1 | 20* | / | 2 | 1.9 | -2 | -4 | 1
O=C(OCCN=C1NS(=O)(=O)c2ccccc21)c1cccnc1 | 51* | -0.015 | -2 | 0.15 | -0.18 | -4 | 28*
O=C(NCc1ccco1)c1ccc(Cn2c(=O)c3ccccc3n(Cc3ccc(Cl)cc3)c2=O)cc1 | 1 | / | 4 | 0.9 | -0.78 | 2 | /
CCc1ccc(/C=C2\CN(CC)Cc3c2nc2ccccc2c3C(=O)O)cc1 | 51* | / | -1 | -0.93 | -0.96 | 5 | 8
CC(=O)N(/N=C1\Sc2ccccc2C1=O)c1cccc(C)c1 | 19* | / | -1 | 1.5 | -1.1 | 18 | 16
CCOc1ccc(OCC(=O)NCCc2nc3ccccc3[nH]2)cc1 | 0 | / | / | 0.0028 | -0.61 | / | /
COc1ccccc1CNC(=O)c1cnn2c(C(F)F)cc(C)nc12 | -1 | / | 1 | 0.84 | -0.19 | -1 | /
COc1ccc2nc(C)cc(SCC(=O)N/N=C/c3cccc4ccccc34)c2c1 | 32* | / | 65 | 0.77 | -0.65 | 10 | 23*
N#Cc1c(-c2ccco2)cc(C2CC2)nc1N | 3 | / | 4 | 0.27 | -0.26 | -6 | /
O=C(CSCc1ccc(Cl)cc1)c1ccco1 | / | -1.4 | 2 | 0.59 | / | -10 | /
O=C(Nc1ccccc1)c1ccc2nc(-c3ccco3)c(-c3ccco3)nc2c1 | 21* | -0.019 | 39 | 0.84 | -0.63 | -38 | 2
SMILES | FAK inh | D1 mod | CD11b adhes enh | DAT uptake mod | PTK2B oligo ant | CD11b adhes inh | FAK inh confirm
O=S(=O)(NCCOCC(F)(F)C(F)F)c1ccc2oc3ccccc3c2c1 | -1 | / | -7 | 0.19 | -1.6 | 57 | /
C/C(=N\n1nnnc1Nc1ccccc1)c1ccc(N)cc1 | -2 | -0.81 | / | 0.0094 | / | / | /
COc1ccc(CCNC(=O)CN(C2CCCCC2)S(C)(=O)=O)cc1OC | 20* | 0.35 | -6 | -1.8 | 0.33 | 12 | 1
COc1ccc(/C=N/NC(=O)Nc2cccc3nsnc23)c(OC)c1 | 26* | / | 5 | -0.93 | -1.7 | -15 | 3
CNc1c([N+](=O)[O-])cnn1-c1ccc(Cl)cc1 | -2 | / | 0 | -0.46 | 1.4 | 0 | /
O/N=C/c1cc(Br)ccc1OCc1cccc(F)c1 | 20* | / | / | -0.13 | -1.3 | / | 6
O=c1c2ccccc2nc2ccc(NCc3ccco3)nn12 | 23* | 0.5 | -5 | 0.16 | 0.41 | -20 | 1
CC(=O)N1CCC(=NNS(=O)(=O)c2cccc([N+](=O)[O-])c2)CC1 | -2 | / | 0 | 0.84 | 1.4 | -52 | /
COc1ccc(OC)c(NC(=O)COC(=O)CSc2ccc(Cl)cc2)c1 | / | / | / | / | 0.77 | / | /
CC1=C(C(=O)NCc2ccccn2)C2(CCC(C)CC2)OC1=O (configuration not stated) | 6 | -0.34 | 1 | / | / | 2 | /
CC(=O)Nc1cc(OC(C)=O)c2nonc2c1OC(C)=O | 57* | -1.3 | -5 | -1.8 | -0.26 | 59* | 3
O=C(N/N=C/C=C/c1ccccc1)c1cc2c(ccc3ccccc32)o1 | 42* | / | / | -0.053 | 0.54 | / | 17
Cc1c(/C=N\NC(=O)C2COc3ccc(C(C)(C)C)cc3O2)c2ccccc2n1C (configuration not stated) | / | / | 47 | / | 0.03 | 11 | /
CCCCCC(=O)N1CC2(CC)CN(C(=O)CCCCC)CC(CC)(C1)C2=O | / | -0.13 | / | / | / | / | /
CCN1C=CC(=C2C(=O)c3ccccc3C2=O)C=C1 | 36* | -8.8* | / | 0.5 | -0.5 | / | 11
Cc1nc2c(ccc3nc(NC(=O)c4ccc5c(c4)OCCO5)sc32)s1 | 24* | -0.73 | 6 | 0.44 | -2.1 | 67* | 14
COCCNC(=O)c1c(N)n(CCCn2ccnc2)c2nc3ccccc3nc12 | 24* | 1.9 | -4 | 0.5 | -0.24 | -5 | -1
CCOC(=O)C(CC)Sc1nc2c(c(=O)[nH]c(=O)n2C)n1CCc1ccccc1 (configuration not stated) | 2 | 0.14 | -1 | 1.2 | -0.83 | 22 | /
COc1ccc(C2C(C#N)=C(N)Oc3c2sc2nc(C)cc(C)c32)cc1 (configuration not stated) | 29* | / | -3 | 0.17 | -0.4 | 6 | 10
COc1ccc(NS(=O)(=O)c2cc(NC(=O)[C@@H](NC(=O)c3ccccc3)C(C)C)ccc2C)cc1 | / | / | / | / | -0.25 | / | /
CC(C)C(NS(=O)(=O)c1ccccc1)C(=O)OCc1cc([N+](=O)[O-])cc2c1OCOC2 (configuration not stated) | / | / | 0 | / | / | -1 | /
